# From PubChem BioAssay
# In the library only some 4.1% were active in any assay of this set; here they are far more common.
# Autofluor counter: counter-screen for toxin protease inhibitors: compound fluorescence | compound autofluorescence counterscreen, microsphere flow cytometry; active compounds read high | fluorescence intensity (concentration not given with the values) | hit rate 3.1% among 360,000 | AID 624483; in the data active = fluorescence intensity above about 16000; inconclusive = no clear call, values can overlap the other calls
# BoNT F protease: blocks Botulinum neurotoxin F light chain protease | Multiplex microsphere protease cleavage assay, flow cytometry | inhibition, % at 10 µM | hit rate 0.22% among 360,000 | AID 588497; in the data active = inhibition above about 35%, passing the limit was not always enough; inconclusive = no clear call, values can overlap the other calls; note: plate controls were buffer without enzyme for full effect and enzyme alone for no effect
# DUSP3 inh: DUSP3 (human) phosphatase inhibition; P51452; hit rate 0.52% among 290,000; recombinant VHR phosphatase, pNPP absorbance; inhibition, % at 13.3 µM; AID 1654; in the data active = inhibition above about 50%
# MazF activator: MazEF (E. coli) toxin RNase activation; P0AE70; activation, % at 20 µM; hit rate 0.32% among 350,000; FAM/BHQ RNA-DNA oligo cleavage fluorescence, 5 h; in the data active = activation above about 50%
# BoNT A protease: blocks Botulinum neurotoxin A light chain protease; multiplex microsphere protease substrate cleavage, flow cytometry; inhibition, % at 10 µM; AID 588499; hit rate 0.17% among 360,000; note: plate controls were buffer without enzyme for full effect and enzyme alone for no effect
# Anthrax LF prot: blocks Bacillus anthracis lethal factor protease. P15917. multiplex microsphere protease cleavage assay, LF. inhibition, % at 10 µM. hit rate 0.12% among 360,000. AID 588501; note: plate controls were buffer without enzyme for full effect and enzyme alone for no effect
# Numbers without * were called inactive; ? = inconclusive; . = not tested or not shown. Cut-off read from the data, not from the text of the source, unless noted: active = inhibition above about 30%; inconclusive = no clear call, values can overlap the other calls; inactive = below that.
SMILES,Autofluor counter,BoNT F protease,DUSP3 inh,MazF activator,BoNT A protease,Anthrax LF prot
C=CCn1c(SCC(=O)N2CCCC2)nc2cc(C(=O)NCC3CCCO3)ccc2c1=O (stereo not drawn),16153*,3,8,4,1,-2
Cc1cc(C)c2nc(SCC(=O)Nc3cc(C)on3)c(C#N)cc2c1,5459,-6,25,59*,-3,1
CC1(C(=O)NS(=O)(=O)c2ccc3ccccc3c2)CCN1C(=O)Cc1ccc(-c2ccccc2)cc1 (stereo not drawn),3398,-2,.,.,0,0
COc1ccccc1NC(=O)Cc1nc(=O)[nH]c(=O)[nH]1,3504,3,.,5,0,6
CN(C)c1ncc(S(=O)(=O)c2ccccc2)c(-c2ccc(Cl)cc2Cl)n1,22616*,-2,14,-1,?,1
COC(=O)c1ccccc1NC(=O)NCc1cccnc1,6095,-6,-9,1,-1,-2
CCOC(=O)c1ccc(N2CN=C3SCC(=O)N3C2)cc1,23262*,-3,21,-7,?,0
Cc1cccc(C(=O)Oc2coc(CSc3nnc(NC(=O)C4CC4)s3)cc2=O)c1,2570,-3,21,2,55*,1
CSc1ccc(C(=S)N2CCN(C(c3ccccc3)c3ccccc3)CC2)cc1,25174*,-5,19,-4,-2,-2
O=C(/C=C/[C@H]1O[C@@H](n2ccc(=O)[nH]c2=O)[C@H](O)[C@@H]1O)NC(c1ccccc1)c1ccccc1,4226,4,.,.,-1,1
CCOc1ccccc1NC(=O)N1CCC(c2nc3ccccc3[nH]2)CC1,21924*,5,10,7,?,2
Cc1cc(C(=O)CSc2nc(N)cc(=O)[nH]2)c(C)n1CC1CCCO1 (stereo not drawn),3989,0,.,8,0,-1
CCOCCCNC(=O)c1c[nH]c2ccc(C)cc2c1=O,22538*,-1,18,0,-1,0
COCc1nnc(NC(=O)c2ccc(NC(=O)C(C)C)cc2)s1,23228*,-3,19,8,-2,-2
CCOc1ccccc1C(=O)NCCN1CCC(n2c(=O)[nH]c3ccccc32)CC1,4399,-4,.,.,0,-4
COc1cccc(CN2CCC2(C)C(=O)Nc2cccc(Oc3ccccc3)c2)c1OC (stereo not drawn),3916,-10,.,.,0,-9
COc1cc(/C=C/C(=O)OCC(=O)Nc2cc(C)on2)ccc1OCC#N,.,.,.,-7,.,.
CSc1nc2ccc(Nc3nc(N4CCOCC4)nc(N4CCOCC4)n3)cc2s1,23477*,-1,-1,4,-1,-3
CCOC(=O)NC(Nc1nc2ccccc2s1)(C(=O)OCC)C(F)(F)F (stereo not drawn),25071*,-8,11,1,-6,-3
CCCCCN(C(=O)CCC(=O)OC(C)C(=O)Nc1ccccc1C)c1c(N)n(CCCC)c(=O)[nH]c1=O (stereo not drawn),2881,-9,.,3,0,1
COc1ccc(C(NC(=O)C2CCN(CCc3ccccc3)CC2)c2ccccn2)cc1 (stereo not drawn),4169,6,.,.,0,-2
N#CC1=C(N)Oc2cc(N)ccc2C1c1cccc(F)c1 (stereo not drawn),4338,27,14,9,-4,-3
COc1ccc(NC(=O)c2cccnc2C(=O)O)c(OC)c1,20348*,10,12,7,8,4
Cc1ccc(C(=O)CCC2CCCCC2=O)cc1 (stereo not drawn),19947*,0,-10,0,?,0
CC(NC(=O)c1ccccc1Cl)C(=O)Nc1ccc2c(c1)OCO2 (stereo not drawn),5882,-13,.,1,-2,-2
SMILES,Autofluor counter,BoNT F protease,DUSP3 inh,MazF activator,BoNT A protease,Anthrax LF prot
CCS(=O)(=O)Nc1ccc(C2=NN(C(=O)c3ccco3)C(c3cccc(F)c3)C2)cc1 (stereo not drawn),2506,-5,37,7,0,0
CN1C(=O)NC(=O)C2(Cc3ccccc3N3CCOCC32)C1=O (stereo not drawn),17659*,-6,24,5,?,3
O=C(Cn1cccc1)N1CCc2ccccc21,17880*,-10,11,11,-4,-4
O=S(=O)(Nc1cccc(-c2ccc(N3CCCCCC3)nn2)c1)c1ccc(F)cc1,6208,-1,21,18,0,0
S=c1[nH]nc(C2CCCCC2)n1/N=C/c1ccccc1Cl,4102,?,6,9,-2,0
CSCC[C@H](NC(=O)OC(C)(C)C)C(=O)N1CCC(C(=O)NCC(=O)Nc2ccc(C)cc2)CC1,3711,0,-1,-5,2,4
O=C(Nc1cccc2ccccc12)c1nn(C23CC4CC(CC(C4)C2)C3)cc1[N+](=O)[O-],24019*,-4,15,9,-2,-2
Cc1cc(C)n(C(=O)Cn2nc(C(F)F)cc2C)n1,21933*,4,14,12,3,-2
CC(=O)Nc1cc2c3c(c1)CCN3C(=O)CC2,4569,-1,56*,-16,1,-2
CCOC(=O)c1c(C)[nH]c(C(=O)NCC(c2ccco2)N2CCCCC2)c1C (stereo not drawn),5444,-11,.,-2,-1,1
O=C(NCC(c1ccco1)N1CCN(c2ccccc2)CC1)C(=O)NC1CCCCC1 (stereo not drawn),5110,3,.,0,0,-2
CN1CCN(C(CNC(=O)C(=O)Nc2ccc3c(c2)OCO3)c2ccc(F)cc2)CC1 (stereo not drawn),5737,-2,.,7,0,2
O=C(O)c1cc[c]([Hg][Cl])cc1,9321,-4,.,-12,60*,-22
O=C(Nc1ccc(CN2CCOCC2)cc1)c1ccc(-c2cccc(Cl)c2)o1,20353*,0,13,-3,0,-1
COc1ccc(NC(=O)CC2(CC(=O)O)CCCC2)cc1,3381,-5,24,4,-3,12
O=c1[nH]c(CSc2nnc(-c3ccccc3)n2C2CCCCC2)nc2ccccc12,22043*,3,10,-10,3,0
COc1ccc(OC)c(NC(=O)CCNC(=O)N2CC(=O)Nc3ccccc32)c1,2946,0,.,-9,0,-7
CCCCCn1c(=O)c(C(=O)NCCc2ccccc2)c(O)c2ccccc21,3706,-7,16,-5,1,-5
COc1ccc(N2CCN(C(=O)c3ccc(S(=O)(=O)N4CCCC4)cc3)CC2)cc1,4592,-5,7,-3,0,-2
O=C(c1ccccc1)N1CCCC(C(=O)N2CCCCC2)C1 (stereo not drawn),4798,6,-13,-1,1,0
COc1ccc(-c2nnc(SC)n2C)cc1,12673,-16,29,7,-2,-5
Cc1ccc(C2(C)NC(=O)N(CC(=O)NC3CCCCC3)C2=O)cc1 (stereo not drawn),5589,-1,.,3,4,0
O=C(NCc1cccnc1)c1ccc2c(c1)OCO2,22188*,-3,7,0,?,-2
COCC(=O)N(Cc1cc2ccc(C)cc2[nH]c1=O)c1ccc(OC)cc1,23081*,1,0,-2,?,-2
